In PubChem BioAssay:
Active and inactive are the calls of the source.

Tests used:
[1] = small molecules captured by biotinylated probe aFSTL3 – biochemical, small-molecule microarray, fluorescence 635/667, stem cell growth factor project, primary screen (AID 1064); conditions: higher = more signal;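 further: measures binding of the biotinylated anti-FSTL3 antibody to printed compounds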
[2] = binders from COS7 lysate, DM2A8 probe, primary screen, torsin A project, cell lysate, small-molecule microarray, fluorescence 635/667 (AID 1065); conditions: higher = more signal, COS7 lysate expressing mutant human TOR1A
[3] = small molecules captured by biotinylated probe aFGF2 – biochemical, small-molecule microarray, fluorescence 635/667, stem cell growth factor project, primary screen (AID 1067); conditions: higher = more signal;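 further: measures binding of biotinylated aFGF2 protein to printed compounds on slides; z-score merges feature fluorescence and signal-to-noise across triplicate slides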
[4] = small molecules captured by biotinylated probe aFGF10 – biochemical, small-molecule microarray, fluorescence 635/667, stem cell growth factor project, primary screen (AID 1071); conditions: higher = more signal;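 further: score merges 667 nm spot intensity and signal to noise from triplicate slides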
[5] = biological target: Neurogenic locus notch homolog protein 2 (Homo sapiens) (UniProt Q04721); assay: small molecules binding Notch2 protein – biochemical, small-molecule microarray, 635 nm fluorescence, stem cell growth factors, primary screen (AID 1073); conditions: higher = more signal
[6] = biological target: Pro-neuregulin-1, membrane-bound isoform (Homo sapiens) (UniProt Q02297); assay: small molecules binding neuregulin-1 protein – biochemical, small-molecule microarray, fluorescence 635/667, psychiatric disease protein project, primary screen (AID 1075); conditions: NRG1 binding, 635 nm fluorescence, higher = more signal;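 further: score combines 667 nm spot fluorescence with signal to noise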
[7] = system: Neuregulin-1 EGF-like domain; assay: small molecules binding NRG1 EGF domain – biochemical, small-molecule microarray, 635 nm fluorescence, primary screen (AID 1081); conditions: higher = more signal;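 further: binding of the protein to compounds printed on small-molecule microarray slides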
[8] = FRG1 expression reporter modulators in myotubes – cell-based, C2C12 myotubes, firefly/Renilla luciferase, luminescence, FRG1 inhibition for FSHD, primary screen (AID 1084); conditions: FRG1 promoter luciferase, higher = more signal, called active from +8 up or from −8 down
[9] = small molecules captured by biotinylated probe aFST – biochemical, small-molecule microarray, fluorescence 635/667, stem cell growth factor project, primary screen (AID 1086); conditions: higher = more signal;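 further: score merges 667 nm fluorescence with signal-to-noise of each printed compound spot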
[10] = binders of probe aHhip on microarray, primary screen, stem cell growth factor project, biochemical, small-molecule microarray, fluorescence 635/667 (AID 1087); conditions: higher = more signal;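 further: score merges spot fluorescence at 667nm with spot signal to noise ratio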
[11] = system: PRMT1 (protein arginine N-methyltransferase 1); assay: small molecules binding arginine methyltransferase PRMT1 – biochemical, small-molecule microarray, 635 nm fluorescence, primary screen (AID 1088); conditions: higher = more signal;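 further: binding of Prmt1 protein to compounds spotted on small-molecule microarray slides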
[12] = growth effects on S. cerevisiae YJM789 – YJM789 clinical isolate, OD600, 24 h, basal, primary screen (AID 1089); conditions: higher = more signal, called active from +8 up or from −8 down;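 further: growth of clinical yeast isolate S. cerevisiae YJM 789 seeded 1000 cells per well; test concentration not given here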
[13] = S. pombe growth modifiers, basal conditions – strain 972, OD600, 24 h, no modulator, primary screen (AID 1090);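 further: basal condition with compound alone and no growth modifier present; test concentration not given here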; conditions: S. pombe 972 growth, higher = more signal, called active from +8 up or from −8 down
[14] = budding yeast growth modifiers under rapamycin – strain BY4716, OD600, 96 h, primary screen (AID 1091); further: test concentration not given here; conditions: S. cerevisiae BY4716 + rapamycin, higher = more signal, called active from +8 up or from −8 down
[15] = biological target: Torsin-1A-interacting protein 2 (Homo sapiens) (UniProt Q8NFQ8); assay: small molecules binding lysate-expressed LULL1 – cell lysate, human LULL1 lysate, 635/667 nm fluorescence, primary screen (AID 1092); conditions: small-molecule microarray, hLULL1 lysate binding, 635 nm fluorescence; higher = more signal;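 further: probe is lysate of COS7 cells overexpressing human LULL1; score merges per-feature 667 nm fluorescence with signal-to-noise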
[16] = optical density change of DRC41 E. coli – strain DRC41, OD650, 24 h, E. coli filamentation project, primary screen (AID 1093);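 further: MC1000 strain lacking acrAB efflux and sulA so SOS filamentation is blocked; test concentration not given here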; conditions: E. coli DRC41 growth, higher = more signal, called active from +8 up or from −8 down
[17] = probe aLefty2 binding to arrayed compounds – biochemical, biotinylated probe, 635/667 nm fluorescence, primary screen (AID 1094); conditions: small-molecule microarray, higher = more signal;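 further: score merges spot fluorescence near 667 nm with spot signal-to-noise ratio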
[18] = system: Noggin (protein binding on small-molecule microarray); assay: small molecules binding Noggin protein – biochemical, 635/667 nm fluorescence, primary screen (AID 1095); conditions: 635 nm fluorescence, higher = more signal;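 further: score merges 667 nm feature fluorescence with signal to noise over triplicate slides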
[19] = biological target: Neurogenic locus notch homolog protein 3 (Homo sapiens) (UniProt Q9UM47); assay: small molecules binding NOTCH3 protein – biochemical, 635/667 nm fluorescence, primary screen (AID 1096); conditions: small-molecule microarray, 635 nm fluorescence, higher = more signal
[20] = probe aEGFR binding to arrayed compounds – biochemical, biotinylated probe, 635/667 nm fluorescence, primary screen (AID 1097); conditions: small-molecule microarray, higher = more signal;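 further: probe is a biotinylated anti-EGFR antibody binding compounds printed on slides; score combines fluorescence near 667 nm and signal to noise of each spot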

Pro-neuregulin-1, membrane-bound isoform (Homo sapiens), sequence (Q02297 whole entry, looked up, the tested form may be a part, canonical isoform): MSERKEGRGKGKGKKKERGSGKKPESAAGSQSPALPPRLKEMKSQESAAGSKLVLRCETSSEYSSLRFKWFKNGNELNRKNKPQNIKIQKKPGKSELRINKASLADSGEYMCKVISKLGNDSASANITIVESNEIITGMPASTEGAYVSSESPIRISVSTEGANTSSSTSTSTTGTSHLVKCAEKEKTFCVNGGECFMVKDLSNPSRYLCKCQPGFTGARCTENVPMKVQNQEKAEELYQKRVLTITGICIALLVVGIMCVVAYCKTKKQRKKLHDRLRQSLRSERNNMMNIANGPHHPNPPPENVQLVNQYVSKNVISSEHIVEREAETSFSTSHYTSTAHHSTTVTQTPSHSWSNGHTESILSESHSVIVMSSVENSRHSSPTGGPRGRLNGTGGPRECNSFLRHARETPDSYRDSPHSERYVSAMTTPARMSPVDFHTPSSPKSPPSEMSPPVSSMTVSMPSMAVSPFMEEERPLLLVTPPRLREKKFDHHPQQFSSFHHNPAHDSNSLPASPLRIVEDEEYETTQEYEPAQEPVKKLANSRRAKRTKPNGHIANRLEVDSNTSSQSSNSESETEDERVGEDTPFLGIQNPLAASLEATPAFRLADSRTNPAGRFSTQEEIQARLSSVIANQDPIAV
Neurogenic locus notch homolog protein 2 (Homo sapiens), sequence (Q04721 whole entry, looked up, canonical isoform): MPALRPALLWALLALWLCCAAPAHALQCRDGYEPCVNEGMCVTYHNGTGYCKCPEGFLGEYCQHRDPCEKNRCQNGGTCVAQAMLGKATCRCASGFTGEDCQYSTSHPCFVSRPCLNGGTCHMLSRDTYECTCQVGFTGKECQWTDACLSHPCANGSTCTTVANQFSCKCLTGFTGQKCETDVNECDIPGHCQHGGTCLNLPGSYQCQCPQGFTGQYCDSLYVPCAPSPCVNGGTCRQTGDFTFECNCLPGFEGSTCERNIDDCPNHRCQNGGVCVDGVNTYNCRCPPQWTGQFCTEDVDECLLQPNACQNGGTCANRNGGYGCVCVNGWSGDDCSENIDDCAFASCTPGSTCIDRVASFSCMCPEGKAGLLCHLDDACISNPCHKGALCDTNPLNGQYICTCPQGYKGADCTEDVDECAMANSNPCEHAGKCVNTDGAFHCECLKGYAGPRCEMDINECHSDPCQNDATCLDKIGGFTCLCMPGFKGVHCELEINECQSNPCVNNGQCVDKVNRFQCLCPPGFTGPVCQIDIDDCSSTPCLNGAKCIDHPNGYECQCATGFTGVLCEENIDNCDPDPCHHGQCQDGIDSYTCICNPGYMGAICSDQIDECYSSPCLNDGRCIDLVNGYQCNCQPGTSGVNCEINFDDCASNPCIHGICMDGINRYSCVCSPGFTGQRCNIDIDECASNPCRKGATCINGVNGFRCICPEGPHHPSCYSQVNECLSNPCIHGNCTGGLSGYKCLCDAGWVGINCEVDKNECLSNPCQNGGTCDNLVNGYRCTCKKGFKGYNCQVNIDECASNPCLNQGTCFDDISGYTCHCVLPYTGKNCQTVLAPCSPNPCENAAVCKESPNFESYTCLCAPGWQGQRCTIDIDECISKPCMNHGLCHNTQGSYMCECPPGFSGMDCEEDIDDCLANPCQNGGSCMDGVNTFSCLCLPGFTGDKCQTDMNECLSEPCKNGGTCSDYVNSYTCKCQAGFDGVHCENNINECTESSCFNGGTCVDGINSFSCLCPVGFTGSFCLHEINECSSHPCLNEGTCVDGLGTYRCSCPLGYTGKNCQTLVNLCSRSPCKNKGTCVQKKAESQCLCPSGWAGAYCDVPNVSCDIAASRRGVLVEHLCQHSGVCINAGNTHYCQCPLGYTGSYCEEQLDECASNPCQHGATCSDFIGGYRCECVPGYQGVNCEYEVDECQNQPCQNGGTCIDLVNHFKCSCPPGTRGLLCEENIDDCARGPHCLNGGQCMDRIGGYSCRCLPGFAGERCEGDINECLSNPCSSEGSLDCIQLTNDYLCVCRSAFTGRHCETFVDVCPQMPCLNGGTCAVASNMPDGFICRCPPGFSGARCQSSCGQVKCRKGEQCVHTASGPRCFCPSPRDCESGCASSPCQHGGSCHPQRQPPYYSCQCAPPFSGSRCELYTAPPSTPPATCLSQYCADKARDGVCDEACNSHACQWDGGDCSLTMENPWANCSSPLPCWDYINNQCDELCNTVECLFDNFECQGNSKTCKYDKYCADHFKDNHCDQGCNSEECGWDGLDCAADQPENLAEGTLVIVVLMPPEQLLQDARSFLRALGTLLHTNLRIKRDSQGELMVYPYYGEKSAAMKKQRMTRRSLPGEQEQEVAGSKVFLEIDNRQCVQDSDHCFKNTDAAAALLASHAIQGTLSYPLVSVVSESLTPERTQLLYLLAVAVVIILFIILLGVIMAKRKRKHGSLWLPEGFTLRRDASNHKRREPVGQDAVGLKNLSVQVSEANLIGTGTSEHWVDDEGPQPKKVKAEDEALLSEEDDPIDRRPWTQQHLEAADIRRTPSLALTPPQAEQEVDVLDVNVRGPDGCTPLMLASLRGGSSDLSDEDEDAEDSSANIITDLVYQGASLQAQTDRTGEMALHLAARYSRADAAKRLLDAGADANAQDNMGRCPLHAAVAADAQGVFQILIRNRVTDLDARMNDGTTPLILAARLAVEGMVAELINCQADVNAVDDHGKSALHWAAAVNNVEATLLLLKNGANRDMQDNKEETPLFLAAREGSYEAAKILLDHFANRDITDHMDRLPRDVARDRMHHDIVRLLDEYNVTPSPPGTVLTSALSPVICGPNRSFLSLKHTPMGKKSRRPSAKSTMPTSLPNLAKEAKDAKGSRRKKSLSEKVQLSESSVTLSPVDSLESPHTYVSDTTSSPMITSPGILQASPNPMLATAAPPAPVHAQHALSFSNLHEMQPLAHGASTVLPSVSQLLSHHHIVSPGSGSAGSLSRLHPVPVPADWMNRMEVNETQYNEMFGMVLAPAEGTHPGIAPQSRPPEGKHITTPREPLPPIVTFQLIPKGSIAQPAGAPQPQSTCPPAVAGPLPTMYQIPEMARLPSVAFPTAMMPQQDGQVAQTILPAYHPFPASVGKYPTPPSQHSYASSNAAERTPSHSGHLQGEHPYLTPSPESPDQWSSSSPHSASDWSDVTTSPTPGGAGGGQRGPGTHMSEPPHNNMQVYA
Torsin-1A-interacting protein 2 (Homo sapiens), sequence (Q8NFQ8 whole entry, looked up): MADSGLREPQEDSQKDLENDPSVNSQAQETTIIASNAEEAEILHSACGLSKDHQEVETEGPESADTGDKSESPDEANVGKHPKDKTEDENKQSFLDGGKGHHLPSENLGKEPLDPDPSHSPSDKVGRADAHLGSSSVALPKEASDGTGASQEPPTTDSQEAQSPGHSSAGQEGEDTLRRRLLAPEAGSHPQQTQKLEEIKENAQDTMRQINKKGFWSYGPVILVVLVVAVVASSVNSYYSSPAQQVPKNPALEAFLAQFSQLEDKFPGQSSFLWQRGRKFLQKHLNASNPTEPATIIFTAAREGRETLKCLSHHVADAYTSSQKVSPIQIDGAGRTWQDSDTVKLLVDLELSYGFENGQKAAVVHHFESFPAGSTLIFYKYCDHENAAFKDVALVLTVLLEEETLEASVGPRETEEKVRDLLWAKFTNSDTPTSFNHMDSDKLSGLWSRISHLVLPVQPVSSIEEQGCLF

SMILES: C=CC[C@@H](OC(=O)Nc1ccc(SC)cc1)c1ccc(OCCO)cc1
- composite z-score [1]: 1.15
- composite z-score [2]: -0.325
- composite z-score [3]: -0.175
- composite z-score [4]: -0.932
- composite z-score [5]: -1.77
- composite z-score [6]: 0.767
- composite z-score [7]: 0.801
- z-score [8]: 4.02 (inactive)
- composite z-score [9]: -0.464
- composite z-score [10]: -0.251
- composite z-score [11]: -0.306
- z-score [12]: -0.0227 (inactive)
- z-score [13]: -3.88 (inactive)
- z-score [14]: 0.0294 (inactive)
- composite z-score [15]: 2.42
- z-score [16]: 1.4 (inactive)
- composite z-score [17]: 0.214
- composite z-score [18]: -1.07
- composite z-score [19]: -0.525
- composite z-score [20]: -0.204

SMILES: CCCCCN1CC=CC23O[C@@H]4/C=C\CCC(C)OC(=O)C4[C@H]2C(=O)N(CCCO)[C@@H]3C1=O (stereo not given in full)
- composite z-score [1]: 0.499
- composite z-score [2]: 2.09
- composite z-score [3]: -0.128
- composite z-score [4]: -1.37
- composite z-score [5]: -1.28
- composite z-score [6]: 1.57
- composite z-score [7]: 1.15
- z-score [8]: 0.356 (inactive)
- composite z-score [9]: -0.61
- composite z-score [10]: -0.261
- composite z-score [11]: -0.418
- z-score [12]: -1.3 (inactive)
- z-score [13]: -1.58 (inactive)
- z-score [14]: -0.544 (inactive)
- composite z-score [15]: 0.818
- z-score [16]: 1.77 (inactive)
- composite z-score [17]: -0.441
- composite z-score [18]: -1.44
- composite z-score [19]: -1.17
- composite z-score [20]: -0.262

SMILES: CCOC(=O)C[C@H]1[C@H](OC(=O)Cc2ccc3c(c2)OCO3)[C@@H](NC(=O)c2ccc3ccccc3c2)c2cc(OCCCO)ccc2N1C(=O)c1ccc2ccccc2n1
- composite z-score [1]: -0.123
- composite z-score [2]: 0.243
- composite z-score [3]: -0.161
- composite z-score [4]: 0.319
- composite z-score [5]: 0.429
- composite z-score [6]: 0.799
- composite z-score [7]: 0.8
- z-score [8]: -3.68 (inactive)
- composite z-score [9]: 0.233
- composite z-score [10]: -0.132
- composite z-score [11]: 0.144
- z-score [12]: -3.45 (inactive)
- z-score [13]: -3.3 (inactive)
- z-score [14]: -2.38 (inactive)
- composite z-score [15]: 1.44
- z-score [16]: 0.135 (inactive)
- composite z-score [17]: -0.0865
- composite z-score [18]: 0.235
- composite z-score [19]: 0.808
- composite z-score [20]: 0.0343
